Screening data: PubChem BioAssay, Sanford-Burnham Center for Chemical Genomics
Sampled rows, rich in hits. Any-hit rate of the full collection: about 4%.
NALP1 yeast inh – NALP1 inflammasome inhibitors in reconstituted yeast, colorimetric, S. cerevisiae, triplicate retest; inhibition, % at 10 µM; 280,000 compounds, 0.61% hits; S. cerevisiae NALP1/ASC/caspase-1 growth, X-gal OD620, 72 h; in the data active = inhibition mostly above about 24%, no sharp cut-off; inactive = mostly below about 32%
tim10-1 inh – growth inhibitors of tim10-1 mutant yeast, primary screen, luminescence, uHTS. S. cerevisiae tim10-1 ts strain growth, BacTiter-Glo, 24 h. inhibition, % at 20 µM. 330,000 compounds, 2.2% hits. AID 463190, 2010;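 active = inhibition of at least 40%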;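 note: mutant grown at 25 °C; 0% = DMSO wells with yeast and 100% = wells holding no yeast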
TIM10 inh – growth inhibitors of isogenic TIM10 control yeast, primary screen, counter-screen for tim10-1 yeast inhibitor project, luminescence, uHTS | S. cerevisiae TIM10 strain growth, BacTiter-Glo luminescence, 24 h | 330,000 compounds, 1.4% hits | AID 463195, 2010 | inhibition, % at 10 µM;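 active = inhibition of 40% or more at the single tested concentration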;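 note: wild-type TIM10 isogenic control strain grown at permissive 25 °C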
tim23-1 inh – growth inhibitors of tim23-1 mutant yeast, primary screen, luminescence, uHTS | inhibition, % at 20 µM | S. cerevisiae tim23-1 growth, BacTiter-Glo luminescence, 24 h | 330,000 compounds, 1.3% hits | AID 463212, 2010;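 active = growth inhibition of the mutant yeast at or above 50%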;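 note: temperature-sensitive mutant grown at 25 °C; plate controls were DMSO-treated mutant yeast for no effect and medium wells lacking yeast for full effect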
NALP3 yeast inh – NALP3 inflammasome inhibitors in reconstituted yeast, primary screen, luminescence, uHTS; Yeast reconstituted NLRP3/ASC/caspase-1, beta-gal luminescence, 24 h; inhibition, % at 10 µM; 330,000 compounds, 0.39% hits;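 active = inhibition of 50% or more; inactive = inhibition below 50%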;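 note: plate controls were induced DMSO wells for no effect and uninduced yeast grown without galactose for full effect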
tim10-1 conf – growth inhibitors of tim10-1 mutant yeast, confirmation, single concentration, luminescence, S. cerevisiae. S. cerevisiae tim10-1 ts strain growth, BacTiter-Glo, 24 h. shares compounds with tim10-1 inh. inhibition, % at 20 µM. 7,400 compounds, 56% hits;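 active = inhibition of yeast growth at or above a set limit in either of two repeat tests at 20 µM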;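 note: tim10-1 mutant grown at permissive 25 °C to find synthetic lethal compounds; 0% = DMSO yeast wells and 100% = medium wells without yeast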
tim10 confirm – growth inhibitors of wild-type TIM10 yeast, confirmation, counter-screen for tim10-1 synthetic lethality project, single concentration, luminescence, S. cerevisiae. AID 463215, 2010. inhibition, % at 10 µM. shares compounds with TIM10 inh. S. cerevisiae tim10 strain growth, BacTiter-Glo luminescence, 24 h. 4,600 compounds, 63% hits;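 active = inhibition of yeast growth at or above a set limit in either of two replicates at 10 µM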;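 note: this counterscreen used the strain with wild-type TIM10; 0% = yeast with DMSO and 100% = medium wells lacking yeast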
tim23-1 confirm – tim23-1 mutant yeast growth inhibitors, confirmation, luminescence, single concentration; shares compounds with tim23-1 inh; S. cerevisiae tim23-1 growth, BacTiter-Glo luminescence, 24 h; inhibition, % at 20 µM; 4,400 compounds, 83% hits; AID 463218, 2010;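 active = inhibition above about 39% in either of two replicate wells at 20 µM, limit read from the data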;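 note: temperature-sensitive tim23-1 mutant grown at 25 °C; 0% = DMSO wells with yeast and 100% = medium wells without yeast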
Numbers without * were called inactive; . = no result shown.

SMILES	NALP1 yeast inh	tim10-1 inh	TIM10 inh	tim23-1 inh	NALP3 yeast inh	tim10-1 conf	tim10 confirm	tim23-1 confirm
CSc1ncc(Cl)c(C(=O)Nc2cccc(Cl)c2)n1	29.9	30.6	14.6	13.8	-8.6	.	.	.
COc1ccc(Cl)cc1S(=O)(=O)NC(C)C(=O)NCc1ccc2c(c1)OCO2 (stereo not given)	24.9	16.6	-11.3	10.9	15.5	.	.	.
CCn1c(O)c(/C=C2\C=Nc3ccccc32)sc1=Nc1ccc(C)cc1	3.1	4.5	5.8	4.7	-6.1	.	.	.
c1ccc(-c2nc(NC3CCCC3)c3ccccc3n2)cc1	6.4	45.8*	41.3*	53.2*	28.3	35.8*	17.1	67.5*
Cn1nc(C(=O)OCC(=O)Nc2cc(Cl)ccc2C#N)c2ccccc2c1=O	.	-0.1	-9.1	-6.6	6.5	.	.	.
Cc1cc(C)c(NC(=O)C2CC(=O)N(C3CCCC3)C2)c(C)c1 (stereo not given)	.	-0.5	4.4	-3.8	10.7	.	.	.
COc1ccc(Cl)cc1Nc1nnc(-c2ccncc2)s1	33.5	-22.8	-24.0	-5.2	3.5	.	.	.
NNC(=O)COc1ccc(-c2nccc(-c3ccc(F)cc3)n2)cc1	6.1	49.2*	13.3	54.5*	25.0	29.6	.	40.7*
CC(C)(C)c1cc(NCCCn2ccnc2)n2ncc(-c3ccccc3)c2n1	-0.5	50.6*	15.4	60.2*	-31.7	29.9*	.	59.3*
CCCC(=O)Nc1cc(C)c2c(=O)oc3ccccc3c2n1	22.3	20.5	-3.6	26.5	38.9	.	.	.
Cc1ccc2cc(C)c(N3CCN(c4ccccn4)CC3)nc2c1	17.6	52.6*	43.1*	40.8	25.4	33.6*	38.2*	.
O=Cc1cc2ccccc2nc1SCCCF	11.9	64.5*	78.3*	66.5*	13.5	69.1*	72.5*	54.7*
COc1ccccc1C1CC(=O)Oc2cc(C)cc(C)c21 (stereo not given)	.	16.8	1.4	41.8	.	.	.	.
CN(C)CCNC(=O)C(=O)C1C(=O)Nc2ccccc21 (stereo not given)	-1.0	-4.3	7.1	-0.5	12.0	.	.	.
Oc1c(Br)cc(Br)cc1C=Nc1cccc2ncccc12	.	55.0*	-5.3	83.1*	12.1	40.9*	.	85.8*
CC1=NN(c2ccccc2)C(=O)/C1=C/c1ccc(-c2ccc(C)c(C(=O)O)c2)o1	.	48.0*	34.5	65.7*	12.6	35.0*	.	58.8*
O=C(c1ccc(-c2ccc([N+](=O)[O-])cc2)o1)N1CCCCCCC1	.	59.5*	63.0*	76.4*	3.2	55.0*	69.2*	52.9*
CCn1c(-c2csc3c2CCCC3)n[nH]c1=S	24.0	29.4	34.1	34.7	28.8	.	.	.
CC1CCN(c2ccccc2NC(=S)NC(=O)c2cccs2)CC1	-0.5	48.9*	48.2*	40.8	24.8	33.9*	37.6*	.
O=C(Nc1csc([N+](=O)[O-])c1)Nc1ccccc1Cl	.	50.5*	54.0*	65.6*	27.3	49.1*	67.2*	56.5*
CCOc1ccc2c(c1)C(c1ccc(C)cc1)=NNC(c1ccc(OC)cc1)=N2	-18.5	-3.9	-0.4	27.7	9.6	.	.	.
O=C(N/N=C/c1coc2ccccc2c1=O)c1cn(-c2ccccc2)nc1-c1ccc(F)cc1	4.4	7.3	18.6	22.9	-3.3	.	.	.
CCN(CC)C1CC(=O)N(c2cccc(C)c2)C1=O (stereo not given)	90.5*	58.7*	30.3	54.2*	21.7	55.5*	.	66.1*
Cc1ccc2[nH]cc(CCNC(=O)c3cccs3)c2c1	30.7	-1.9	0.2	11.7	28.8	.	.	.
